Measurements taken from PubChem BioAssay (EPA / NIEHS).
Calls of active or inactive are those of the source. Rule for the calls: active = hit-call score of the fitted dose curve at least 0.9, where 1 is the maximum; inactive = score below 0.9.

Key:
[1] = ATG_CRE_CIS: Attagene CIS-FACTORIAL HepG2 Assay for human cAMP Responsive Element (CRE) binding protein 3 (AID 2282926); settings: HepG2 CRE cis-reporter, Attagene multiplexed mRNA; actives raise or lower the signal
Summary of the method: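 Endogenous transcription factor activity read via CRE-regulated reporter transcripts in transfected HepG2 cells. After 24 h exposure, RNA was reverse-transcribed, amplified, fluorescently labelled and sized by capillary electrophoresis; gain or loss fitted against DMSO.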

[2] = biological target: CCAAT/enhancer-binding protein beta (Homo sapiens) (UniProt P17676); test: ATG_C_EBP_CIS: Attagene CIS-FACTORIAL HepG2 Assay for human CCAAT/Enhancer Binding Protein (C/EBP) beta (AID 2282927); settings: HepG2 Attagene cis-factorial transcription factor reporter; actives raise or lower the signal
Summary of the method: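 HepG2 transiently transfected with multiplexed reporter units under cis-regulatory promoters reporting endogenous C/EBPb activity. After 24 h exposure, reporter mRNA assayed by RT-PCR, fluorescent labelling, HpaI digestion and capillary electrophoresis; bidirectional fitting versus DMSO.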

[3] = ATG_CMV_CIS: Attagene CIS-FACTORIAL HepG2 Assay for human CMV (Internal Marker) (AID 2282928); settings: HepG2 CMV promoter reporter, transcription factor profiling; actives raise or lower the signal;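 note: endpoint acts as a background internal control marker rather than a target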
Summary of the method: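 Readout: fluorescent reporter cDNA fragments separated by capillary electrophoresis after RT-PCR and HpaI cut. Cells: HepG2 carrying transfected cis-promoter reporter constructs, dosed 24 h. Endpoint serves as background internal-marker control, fit bidirectionally versus DMSO.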

[4] = biological target: Aryl hydrocarbon receptor (Homo sapiens) (UniProt P35869); test: ATG_Ahr_CIS: Attagene CIS-FACTORIAL HepG2 Assay for human Aryl Hydrocarbon Receptor (Ahr) (AID 2282930); settings: HepG2 AhR cis-factorial reporter transcription; actives raise or lower the signal
Summary of the method: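 HepG2 cells transiently transfected with cis-element-driven multiplexed reporter units; endogenous AhR activity read as reporter mRNA 24 h after dosing, via RT-PCR, 6-FAM labelling, HpaI digestion and capillary electrophoresis. Bidirectional fit relative to DMSO.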

[5] = ATG_AP_1_CIS: Attagene CIS-FACTORIAL HepG2 Assay for human Activator Protein 1 (AP-1) (AID 2282931); settings: HepG2 Attagene cis-factorial AP-1 reporter mRNA; actives raise or lower the signal
Summary of the method: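 Transient MRTU transfection of HepG2 → 24 h chemical treatment → RNA isolation, RT-PCR, 6-FAM labelling, HpaI digest → capillary electrophoresis. Fit: bidirectional, DMSO negative control.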

[6] = ATG_AP_2_CIS: Attagene CIS-FACTORIAL HepG2 Assay for human Activator Protein 2 (AP-2) (AID 2282932); settings: HepG2 AP-2 cis-reporter, Attagene transcription factor profiling; actives raise or lower the signal
Summary of the method: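 Read-out: fluorescent reporter mRNA via RT-PCR and capillary electrophoresis, 24 h post-dose in transiently transfected HepG2. Endogenous factors drive cis-promoter reporters; gain or loss of signal fitted bidirectionally against DMSO.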

[7] = ATG_BRE_CIS: Attagene CIS-FACTORIAL HepG2 Assay for human Bone Morphogenetic Protein (BMP) Response Element (BRE) (AID 2282933); settings: HepG2 BMP response element reporter, Attagene transcription factor profiling; actives raise or lower the signal
Summary of the method: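 A HepG2 multiplex reporter system measured inducible reporter mRNA 24 h post-dosing. Detection: RT-PCR, 6-FAM primer extension, HpaI digestion, capillary electrophoresis. Activity fitted bidirectionally relative to DMSO.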

[8] = biological target: Retinoic acid receptor alpha (Homo sapiens) (UniProt P10276); test: ATG_DR5_RAR_CIS: Attagene CIS-FACTORIAL HepG2 Assay for human Retinoic Acid Receptor Alpha (RARE), DR5 submotif (AID 2282934); settings: HepG2 Attagene cis-factorial RARE DR5 reporter, mRNA; actives raise or lower the signal
Summary of the method: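 HepG2 cells transiently transfected with multiplexed reporter units; DR5 cis-element drives reporter through endogenous transcription factors. After 24 h dosing, reporter mRNA quantified by RT-PCR, fluorescent labeling, HpaI digestion and capillary electrophoresis; bidirectional fitting versus DMSO.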

[9] = ATG_E_Box_CIS: Attagene CIS-FACTORIAL HepG2 Assay for human Enhancer Box (E-box) (AID 2282936); settings: HepG2 E-box cis-reporter transcription, actives raise or lower the signal
Summary of the method: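 Transiently transfected HepG2, endogenous TF-driven reporters, 24 h dosing. Readout: RT-PCR plus capillary electrophoresis of fluorescent reporter fragments. Gain or loss of signal fitted bidirectionally against DMSO baseline.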

[10] = ATG_M_61_CIS: Attagene CIS-FACTORIAL HepG2 Assay for M61 Transcription Factor (Internal Marker) (AID 2282937); settings: HepG2 Attagene CIS-FACTORIAL M61 internal marker reporter; actives raise or lower the signal
Summary of the method: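 Human liver HepG2, transient MRTU transfection (cis promoter elements), 24 h compound. Total RNA → oligo(dT) RT → PCR → FAM label → HpaI → CE. Internal background marker; bidirectional fitting, DMSO = baseline.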

[11] = ATG_EGR_CIS: Attagene CIS-FACTORIAL HepG2 Assay for human Early Growth Response 1 (EGR1) (AID 2282938); settings: HepG2 Attagene CIS-FACTORIAL EGR reporter mRNA; actives raise or lower the signal
Summary of the method: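 Transient transfection of human HepG2 with multiple cis-regulated reporter units, chemical exposure 24 h, total RNA isolated. Reverse transcription, PCR, fluorescent labelling and capillary electrophoresis quantify reporter transcripts; activity fitted bidirectionally against DMSO.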

[12] = ATG_M_19_CIS: Attagene CIS-FACTORIAL HepG2 Assay for M19 Transcription Factor (Internal Marker) (AID 2282939); settings: HepG2 Attagene CIS-FACTORIAL M19 internal marker reporter; actives raise or lower the signal
Summary of the method: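 Chemical-treated HepG2 (24 h) with MRTU constructs; reporter transcripts detected by fluorescent RT-PCR fragment analysis on capillary electrophoresis. Internal background marker, DMSO as baseline.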

[13] = ATG_ERE_CIS: Attagene CIS-FACTORIAL HepG2 Assay for Estrogen Response Element (ERE) (AID 2282940); settings: HepG2 ERE cis-reporter, Attagene RNA transcript; actives raise or lower the signal
Summary of the method: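 Human liver cells (HepG2) bearing transiently transfected, promoter-regulated reporter units were exposed 24 h. Reporter mRNA induction was detected by capillary electrophoresis of labelled RT-PCR products and fitted bidirectionally to DMSO.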

[14] = ATG_Ets_CIS: Attagene CIS-FACTORIAL HepG2 Assay for human Erythroblast Transformation Specific (ETS) (AID 2282941); settings: HepG2 ETS cis-reporter transcription, actives raise or lower the signal
Summary of the method: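 RT-PCR/capillary electrophoresis fluorescence read-out of reporter mRNA; HepG2 transient multi-reporter transfection; 24 h compound exposure; gain or loss of signal fitted bidirectionally relative to DMSO.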

[15] = ATG_FoxO_CIS: Attagene CIS-FACTORIAL HepG2 Assay for human Forkhead box O (FoxO) (AID 2282943); settings: HepG2 Attagene cis-reporter, FoxO element, mRNA; actives raise or lower the signal
Summary of the method: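 HepG2 cells transiently transfected with cis-element-driven reporter units report endogenous FoxO activity. After 24 h chemical exposure, reporter mRNA quantified by RT-PCR, fluorescent labeling, HpaI digestion and capillary electrophoresis; bidirectional fit versus DMSO.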

[16] = ATG_GATA_CIS: Attagene CIS-FACTORIAL HepG2 Assay for human GATA Binding Protein (AID 2282944); settings: HepG2 GATA cis-element reporter, Attagene multiplex mRNA; actives raise or lower the signal
Summary of the method: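 Transfected cis-reporter HepG2 cells were treated with chemicals for 24 hours. Total RNA was then converted to cDNA, amplified with reporter-specific primers and analysed by fluorescent capillary electrophoresis, using DMSO-treated wells as baseline.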

[17] = ATG_GLI_CIS: Attagene CIS-FACTORIAL HepG2 Assay for human Zinc Finger Protein GLI1 (AID 2282945); settings: HepG2, Attagene cis-factorial reporter mRNA, GLI element; actives raise or lower the signal
Summary of the method: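 Transiently transfected HepG2 cells report endogenous transcription factor activity via cis-element-driven reporter units. After 24 h compound exposure, reporter mRNA was measured by RT-PCR with capillary electrophoresis; bidirectional fitting against DMSO baseline.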

[18] = ATG_DR4_LXR_CIS: Attagene CIS-FACTORIAL HepG2 Assay for human Liver X Receptor (LXR), DR4 submotif (AID 2282929); settings: HepG2 Attagene DR4 cis-reporter, mRNA transcription; actives raise or lower the signal
Summary of the method: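 HepG2, transient MRTU transfection, cis-element (DR4) promoter; 24 h compound exposure; total RNA → oligo(dT) RT → PCR → 6-FAM primer extension → HpaI cut → CE. Gain/loss vs DMSO, bidirectional fit.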

[19] = biological target: Hepatocyte nuclear factor 3-beta (Homo sapiens) (UniProt Q9Y261); test: ATG_FoxA2_CIS: Attagene CIS-FACTORIAL HepG2 Assay for human Forkhead box A2 (FOXA2) (AID 2282942); settings: HepG2 cis-reporter transcription factor activity, 24 h; actives raise or lower the signal
Summary of the method: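 Transient MRTU transfection of HepG2 liver cells; 24 h treatment; total RNA → oligo(dT) RT → PCR → FAM primer extension → HpaI cut → CE. Bidirectional fit vs DMSO.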

[20] = biological target: Transcription factor E2F1 (Homo sapiens) (UniProt Q01094); test: ATG_E2F_CIS: Attagene CIS-FACTORIAL HepG2 Assay for human E2F Transcription Factor 1 (AID 2282935); settings: HepG2 Attagene cis-reporter, E2F reporter RNA transcripts; actives raise or lower the signal
Summary of the method: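 Transient MRTU transfection of HepG2; 24 h compound exposure; RNA → oligo(dT) RT → PCR → FAM label → HpaI cut → CE fluorescence. Gain/loss of signal fit against DMSO.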

Measured: outcome

Chain of Retinoic acid receptor alpha (Homo sapiens) (P10276 whole entry, looked up): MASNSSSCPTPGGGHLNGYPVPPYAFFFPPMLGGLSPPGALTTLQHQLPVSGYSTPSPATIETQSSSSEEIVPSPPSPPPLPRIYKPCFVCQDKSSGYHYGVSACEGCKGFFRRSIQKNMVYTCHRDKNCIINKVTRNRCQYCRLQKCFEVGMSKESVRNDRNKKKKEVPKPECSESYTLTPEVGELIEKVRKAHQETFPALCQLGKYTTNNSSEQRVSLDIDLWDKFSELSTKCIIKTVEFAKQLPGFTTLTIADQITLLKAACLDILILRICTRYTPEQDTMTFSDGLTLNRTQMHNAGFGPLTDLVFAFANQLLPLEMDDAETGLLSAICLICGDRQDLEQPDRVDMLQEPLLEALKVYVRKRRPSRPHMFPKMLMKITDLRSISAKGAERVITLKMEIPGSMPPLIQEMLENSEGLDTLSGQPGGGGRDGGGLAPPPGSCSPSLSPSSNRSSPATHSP
Chain of CCAAT/enhancer-binding protein beta (Homo sapiens) (P17676 whole entry, looked up): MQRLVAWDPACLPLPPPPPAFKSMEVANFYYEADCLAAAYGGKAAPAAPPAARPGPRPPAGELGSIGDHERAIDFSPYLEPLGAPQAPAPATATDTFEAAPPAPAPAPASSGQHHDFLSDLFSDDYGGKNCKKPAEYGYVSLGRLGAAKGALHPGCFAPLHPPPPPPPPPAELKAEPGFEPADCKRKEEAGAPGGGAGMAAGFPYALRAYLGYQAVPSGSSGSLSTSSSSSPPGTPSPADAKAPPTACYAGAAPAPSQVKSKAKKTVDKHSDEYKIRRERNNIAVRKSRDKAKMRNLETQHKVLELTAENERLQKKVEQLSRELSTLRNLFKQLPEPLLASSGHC
Chain of Hepatocyte nuclear factor 3-beta (Homo sapiens) (Q9Y261 whole entry, looked up): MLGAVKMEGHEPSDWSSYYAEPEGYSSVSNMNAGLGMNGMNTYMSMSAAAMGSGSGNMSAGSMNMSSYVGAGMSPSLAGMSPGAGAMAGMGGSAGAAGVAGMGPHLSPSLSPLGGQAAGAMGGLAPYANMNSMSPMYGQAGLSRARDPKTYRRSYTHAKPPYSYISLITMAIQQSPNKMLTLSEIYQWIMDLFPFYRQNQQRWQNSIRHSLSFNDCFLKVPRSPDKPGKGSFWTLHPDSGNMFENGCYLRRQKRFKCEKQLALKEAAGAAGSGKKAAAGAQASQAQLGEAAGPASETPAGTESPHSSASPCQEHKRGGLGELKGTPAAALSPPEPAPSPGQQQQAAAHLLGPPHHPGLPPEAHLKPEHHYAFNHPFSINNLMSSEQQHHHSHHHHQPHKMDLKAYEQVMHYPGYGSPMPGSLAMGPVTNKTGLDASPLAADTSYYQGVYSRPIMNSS
Chain of Aryl hydrocarbon receptor (Homo sapiens) (P35869 whole entry, looked up): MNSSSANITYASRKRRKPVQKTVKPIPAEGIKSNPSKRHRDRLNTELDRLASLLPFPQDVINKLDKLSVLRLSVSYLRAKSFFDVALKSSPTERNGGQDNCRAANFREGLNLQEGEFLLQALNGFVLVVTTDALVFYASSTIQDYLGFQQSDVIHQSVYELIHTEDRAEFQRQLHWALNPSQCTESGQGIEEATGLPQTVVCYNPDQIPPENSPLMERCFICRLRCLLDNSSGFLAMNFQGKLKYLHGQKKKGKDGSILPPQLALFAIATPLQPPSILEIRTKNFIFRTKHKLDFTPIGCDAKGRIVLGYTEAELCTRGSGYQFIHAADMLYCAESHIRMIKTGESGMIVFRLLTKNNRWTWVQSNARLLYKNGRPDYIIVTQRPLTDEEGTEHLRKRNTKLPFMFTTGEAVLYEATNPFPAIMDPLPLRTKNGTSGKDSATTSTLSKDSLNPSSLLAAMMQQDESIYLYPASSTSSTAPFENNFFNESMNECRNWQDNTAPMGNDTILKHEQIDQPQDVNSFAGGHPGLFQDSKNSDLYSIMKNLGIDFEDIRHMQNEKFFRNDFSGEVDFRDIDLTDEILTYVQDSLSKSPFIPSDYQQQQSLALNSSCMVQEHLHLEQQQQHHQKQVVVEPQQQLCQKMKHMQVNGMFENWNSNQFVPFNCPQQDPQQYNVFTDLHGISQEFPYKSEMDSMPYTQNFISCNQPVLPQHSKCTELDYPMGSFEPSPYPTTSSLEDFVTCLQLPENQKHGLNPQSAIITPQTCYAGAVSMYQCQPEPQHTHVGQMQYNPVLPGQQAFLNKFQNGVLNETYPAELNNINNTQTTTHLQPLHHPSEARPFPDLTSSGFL
Chain of Transcription factor E2F1 (Homo sapiens) (Q01094 whole entry, looked up): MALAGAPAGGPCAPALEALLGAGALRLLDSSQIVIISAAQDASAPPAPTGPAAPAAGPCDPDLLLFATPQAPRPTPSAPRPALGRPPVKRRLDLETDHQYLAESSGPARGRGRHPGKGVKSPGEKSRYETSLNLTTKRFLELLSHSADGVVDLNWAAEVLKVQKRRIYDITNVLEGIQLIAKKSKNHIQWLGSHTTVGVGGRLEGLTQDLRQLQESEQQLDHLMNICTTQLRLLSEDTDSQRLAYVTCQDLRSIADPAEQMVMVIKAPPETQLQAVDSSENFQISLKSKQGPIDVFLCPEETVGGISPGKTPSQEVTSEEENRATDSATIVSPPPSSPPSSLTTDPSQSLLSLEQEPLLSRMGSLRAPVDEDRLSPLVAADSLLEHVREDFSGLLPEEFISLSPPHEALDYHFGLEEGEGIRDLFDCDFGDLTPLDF

Cn1cc[nH]c1=S
not listed: [18] | [19] | [20]
inactive: all other assays above

O=S(=O)(O)CCC(F)(F)C(F)(F)C(F)(F)C(F)(F)C(F)(F)C(F)(F)F
not listed: [2] | [20]
inactive: all other assays above

O=C(O)[C@H](O)[C@@H](O)C(=O)O
not listed: [8] | [20]
inactive: all other assays above

CCCCCCCC/C=C\CCCCCCCC(=O)OC[C@@H](O)[C@H]1OC[C@H](O)[C@H]1O
not listed: [4]
inactive: all other assays above

CC(C)CC(C)O (configuration not stated)
not listed: [2]
inactive: all other assays above

OC(CCl)CCl
not listed: [8] | [20]
inactive: all other assays above

OCc1ccccc1
not listed: [2] | [20]
inactive: all other assays above
